# ChEMBL document CHEMBL4513135, “CO-ADD screening of IQOG CSIS (Spain) compounds”
# Entries with a potency or affinity are not part of this list.
# Tested on: Klebsiella pneumoniae
# Details: Concentration 32 ug.mL-1; ASSAY_TEST Inhibition of Bacterial Growth; detection method Absorption (OD600); MEDIA CAMHB; plate type 384well; NBS; CORNING #3640; time 18 hr
row,Structure (SMILES),Inhibition [%]
1,N#CC1(Br)C(=NBr)Oc2ccc3ccccc3c2C1c1cccc([N+](=O)[O-])c1 (stereo not given),8.04
2,O=C(N/N=C/c1c[nH]c2ccccc12)c1ccco1,12.93
3,Cl.ClCCCC1CCNCC1,10.49
4,COc1ccc(/C=C2/N=C(c3ccccc3)OC2=O)cc1OC,-24.56
5,Cn1ccnc1C1c2ccc3cccnc3c2Oc2nc3c(c(N)c21)CCCCC3 (stereo not given),9.25
6,Nc1c2c(nc3c1C(c1ccccc1)c1ccc4ccccc4c1O3)CCCC2 (stereo not given),7.96
7,O=C(Cc1c[nH]c2ccccc12)NNCCc1ccccc1,0.81
8,Cn1ccnc1C1c2ccc3cccnc3c2Oc2nc3c(c(N)c21)CCC3 (stereo not given),5.38
9,Cn1ccnc1C1C2=C(CC(C)(C)CC2=O)Oc2nc3c(c(N)c21)CCCC3 (stereo not given),9.51
10,CCOC(=O)c1c(C)nc(NCC2CCN(Cc3ccccc3)CC2)c(C#N)c1-c1ccccc1,9.84
11,N#CC1=C(N)Oc2ccc3ccccc3c2C1,-0.19
12,Cl.N#Cc1cc(C#N)c(N2CCCC2)nc1Cl,14.18
13,COc1ccc(C2c3c(ccc4ccccc34)OC(=N)C2(Br)C#N)cc1OC (stereo not given),2.61
14,COc1ccc2c(c1)cc(CO)n2C,4.36
15,N#Cc1cc(C#N)c(N2CCC(Cc3ccccc3)CC2)nc1N,-9.32
16,NNC(=O)CCc1c[nH]c2ccccc12,5.25
17,C#CCNc1nc(NCCCC2CCN(Cc3ccccc3)CC2)c(C#N)cc1C#N.Cl,-17.1
18,O=Cc1cc2ccccc2nc1Cl,-2.74
19,Cn1cc(C=O)c2ccccc21,2.25
20,C#CCNc1cccc(F)n1,9.96

row,Structure (SMILES),Inhibition [%]
1,CC1CC(=O)Nc2c1c(Cl)nc1nc3c(c(N)c21)CCCC3 (stereo not given),13.46
2,COc1ccc(C2c3ccc4ccccc4c3OC(=NBr)C2(Br)C#N)cc1OC (stereo not given),8.89
3,N#C[C@]1(Br)C(=N)Oc2ccc3ccccc3c2[C@@H]1c1ccc([N+](=O)[O-])cc1,5.78
4,CCCC(C)NNC(=O)c1cc2ccccc2[nH]1 (stereo not given),-0.18
5,c1ccc(CNc2ncnc3c2cnn3-c2ccccc2)cc1,-0.11
6,COc1ccc(C2C(C#N)=C(N)Oc3ccc4ccccc4c32)cc1 (stereo not given),8.69
7,O=C(NCc1ccccc1)c1cc2ccccc2[nH]1,1.5
8,COc1cc(C2C(C#N)=C(N)Oc3ccc4ccccc4c32)ccc1O (stereo not given),5.47
9,Nc1ccccc1C(=O)N/N=C/c1c[nH]c2ccccc12,18.84
10,N#CC1(Br)C(=NBr)Oc2c(ccc3ccccc23)C1c1cccc([N+](=O)[O-])c1 (stereo not given),24.92
11,N#C/C(=C\c1ccccc1Cl)C(=O)c1ccccc1,13.98
12,CSC1=NC2(CC2c2ccccc2)C(=O)N1C (stereo not given),-3.2
13,O=C(N/N=C/c1c[nH]c2ccccc12)c1cc2ccccc2[nH]1,11.64
14,CN1C/C(=C\Br)n2c1c(C#N)cc(C#N)c2=O,4.89
15,N#Cc1cc(C#N)c(NCCO)nc1N,12.5
16,Cn1c(C(=O)O)cc2cc(OCCCC3CCN(Cc4ccccc4)CC3)ccc21,12.92
17,N#Cc1cc(C#N)c(NCCCC2CCN(Cc3ccccc3)CC2)nc1N,10.46
18,C#CCNc1nc(OC)c(C#N)c(-c2ccccc2)c1C#N,13.71
19,O=C(N/N=C/Cc1ccccc1)c1cc2ccccc2[nH]1,10.16
20,COc1ccccc1C1C(C#N)=C(N)Oc2ccc3ccccc3c21 (stereo not given),9.04

# Tested on: Candida albicans
# Details: 32 ug/mL
row,Structure (SMILES),Inhibition [%]
1,N#CC1(Br)C(=NBr)Oc2ccc3ccccc3c2C1c1cccc([N+](=O)[O-])c1 (stereo not given),7.45
2,O=C(N/N=C/c1c[nH]c2ccccc12)c1ccco1,1.93
3,Cl.ClCCCC1CCNCC1,0.27
4,COc1ccc(/C=C2/N=C(c3ccccc3)OC2=O)cc1OC,-0.31
5,Cn1ccnc1C1c2ccc3cccnc3c2Oc2nc3c(c(N)c21)CCCCC3 (stereo not given),2.52
6,Nc1c2c(nc3c1C(c1ccccc1)c1ccc4ccccc4c1O3)CCCC2 (stereo not given),0.57
7,O=C(Cc1c[nH]c2ccccc12)NNCCc1ccccc1,1.99
8,Cn1ccnc1C1c2ccc3cccnc3c2Oc2nc3c(c(N)c21)CCC3 (stereo not given),2.9
9,Cn1ccnc1C1C2=C(CC(C)(C)CC2=O)Oc2nc3c(c(N)c21)CCCC3 (stereo not given),1.3
10,CCOC(=O)c1c(C)nc(NCC2CCN(Cc3ccccc3)CC2)c(C#N)c1-c1ccccc1,2.46
11,N#CC1=C(N)Oc2ccc3ccccc3c2C1,0.68
12,Cl.N#Cc1cc(C#N)c(N2CCCC2)nc1Cl,3.61
13,COc1ccc(C2c3c(ccc4ccccc34)OC(=N)C2(Br)C#N)cc1OC (stereo not given),7.63
14,COc1ccc2c(c1)cc(CO)n2C,3.54
15,N#Cc1cc(C#N)c(N2CCC(Cc3ccccc3)CC2)nc1N,1.71
16,NNC(=O)CCc1c[nH]c2ccccc12,0.67
17,C#CCNc1nc(NCCCC2CCN(Cc3ccccc3)CC2)c(C#N)cc1C#N.Cl,1.71
18,O=Cc1cc2ccccc2nc1Cl,7.94
19,Cn1cc(C=O)c2ccccc21,1.53
20,C#CCNc1cccc(F)n1,-0.33

row,Structure (SMILES),Inhibition [%]
1,CC1CC(=O)Nc2c1c(Cl)nc1nc3c(c(N)c21)CCCC3 (stereo not given),3.48
2,COc1ccc(C2c3ccc4ccccc4c3OC(=NBr)C2(Br)C#N)cc1OC (stereo not given),5.08
3,N#C[C@]1(Br)C(=N)Oc2ccc3ccccc3c2[C@@H]1c1ccc([N+](=O)[O-])cc1,6.21
4,CCCC(C)NNC(=O)c1cc2ccccc2[nH]1 (stereo not given),0.67
5,c1ccc(CNc2ncnc3c2cnn3-c2ccccc2)cc1,0.45
6,COc1ccc(C2C(C#N)=C(N)Oc3ccc4ccccc4c32)cc1 (stereo not given),1.62
7,O=C(NCc1ccccc1)c1cc2ccccc2[nH]1,-0.44
8,COc1cc(C2C(C#N)=C(N)Oc3ccc4ccccc4c32)ccc1O (stereo not given),0.23
9,Nc1ccccc1C(=O)N/N=C/c1c[nH]c2ccccc12,-0.37
10,N#CC1(Br)C(=NBr)Oc2c(ccc3ccccc23)C1c1cccc([N+](=O)[O-])c1 (stereo not given),10.2
11,N#C/C(=C\c1ccccc1Cl)C(=O)c1ccccc1,10.6
12,CSC1=NC2(CC2c2ccccc2)C(=O)N1C (stereo not given),0.11
13,O=C(N/N=C/c1c[nH]c2ccccc12)c1cc2ccccc2[nH]1,0.51
14,CN1C/C(=C\Br)n2c1c(C#N)cc(C#N)c2=O,3.61
15,N#Cc1cc(C#N)c(NCCO)nc1N,1.22
16,Cn1c(C(=O)O)cc2cc(OCCCC3CCN(Cc4ccccc4)CC3)ccc21,6.79
17,N#Cc1cc(C#N)c(NCCCC2CCN(Cc3ccccc3)CC2)nc1N,0.89
18,C#CCNc1nc(OC)c(C#N)c(-c2ccccc2)c1C#N,1.22
19,O=C(N/N=C/Cc1ccccc1)c1cc2ccccc2[nH]1,-1.49
20,COc1ccccc1C1C(C#N)=C(N)Oc2ccc3ccccc3c21 (stereo not given),2.24
